# High-throughput results (PubChem)
# The list is not random: actives were taken first. Their share in the collection is about 11%.
# AMA1-RON2 inh: qHTS for Inhibitors of AMA1-RON; Towards Development of Antimalarial Drug Lead: Primary Screen; AID 720542, 2013; Potency, µM (doses to about 58.2 µM), most hits filed as inhibitors; AlphaScreen AMA1-biotinylated RON2 peptide binding; Plasmodium falciparum AMA1 (3D7) - RON2 peptide interaction; 360,000 compounds, 0.2% hits; also: nearly all actives have a fitted effect of over 45% in size
#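 AMA1 (3D7) with his tag at 25 nM final met compounds first, then biotinylated RON2 peptide at 25 nM; detection used donor plus acceptor beads, 10 µg/mL apiece, read by AlphaScreen after 30 min at room temperature.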
# AmpC inh detg: qHTS Inhibitors of AmpC Beta-Lactamase (assay with detergent). 370,000 compounds, 0.041% hits. Potency, µM (top dose mostly 114 µM), actives largely listed as inhibitors. P00811. AID 485294, 2010. AmpC hydrolysis of nitrocefin, absorbance 480 nm, 0.01% Triton; also: nearly all actives have a fitted effect of over 25% in size
# Target sequence (P00811 whole entry, looked up): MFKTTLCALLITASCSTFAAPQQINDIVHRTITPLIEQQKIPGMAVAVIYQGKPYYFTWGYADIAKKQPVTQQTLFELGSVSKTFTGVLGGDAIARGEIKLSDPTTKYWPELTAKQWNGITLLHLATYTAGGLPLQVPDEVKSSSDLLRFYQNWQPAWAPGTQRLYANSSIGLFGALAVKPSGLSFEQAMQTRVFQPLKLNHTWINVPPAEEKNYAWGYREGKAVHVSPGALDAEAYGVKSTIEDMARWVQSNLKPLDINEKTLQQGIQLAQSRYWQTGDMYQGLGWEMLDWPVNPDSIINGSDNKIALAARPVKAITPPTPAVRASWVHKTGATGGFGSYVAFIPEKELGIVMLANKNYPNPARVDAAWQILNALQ
#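 20 mM phosphate pH 7.0 + 0.01% (detergent screen) or 0.0001% Triton X-100; 5.3 nM AmpC reagent; cpd preinc 15 min RT; nitrocefin (800 uM stock) to start; A480 q20 s × 4 min; Activity was normalised to no-enzyme and no-compound control wells.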
# Pf growth 96h: Primary qHTS for delayed death inhibitors of the malarial parasite plastid, 96 hour incubation; P. falciparum luciferase reporter growth, 96 h; Potency, µM (doses to about 28.7 µM), most hits filed as inhibitors; 320,000 compounds, 6.9% hits
#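 Plates of compound plus infected erythrocytes (2% hematocrit, 0.05% parasitemia final) incubate 96 hours, 37 C, 5% CO2. Detection reagent added; reduced luminescence from the parasites' luciferase reporter flags inhibition.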
# AmpC no deterg: qHTS Inhibitors of AmpC Beta-Lactamase (assay without detergent). P00811. AmpC nitrocefin hydrolysis, absorbance 480 nm, 0.0001% Triton. Potency, µM (series often up to 57.1 µM), actives largely listed as inhibitors. 330,000 compounds, 0.52% hits; also: nearly all actives have a fitted effect of over 20% in size
#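 20 mM phosphate pH 7.0 + 0.01% (detergent screen) or 0.0001% Triton X-100; 5.3 nM AmpC reagent; cpd preinc 15 min RT; nitrocefin (800 uM stock) to start; A480 q20 s × 4 min; Activity was normalised to no-enzyme and no-compound control wells.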
# HCV inhibitor: qHTS Assay for Inhibitors of Hepatitis C Virus (HCV); Huh7.5.1 HCVcc-Cre infection, luciferase reporter, 44 h; Potency, µM (top dose mostly 41.8 µM), usual class: inhibitors; 340,000 compounds, 3.4% hits
#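 Seed cells (1,000/well) for 4 h; treat with compound and infect with HCVcc-Cre, moi about 0.5. Incubate 44 h, then detect luciferase activity.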
# Pf growth 48h: Primary qHTS for delayed death inhibitors of the malarial parasite plastid, 48 hour incubation; P. falciparum luciferase growth in erythrocytes, 48 h; AID 504832, 2011; 310,000 compounds, 5.9% hits; Potency, µM (top dose mostly 28.7 µM), most hits filed as inhibitors
#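 A one-generation exposure of luciferase-tagged malaria parasites in RPMI 1640/Albumax erythrocyte culture, 37 C and 5% CO2. Inhibition is inferred from decreased luminescence after adding detection reagent.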
# A number is an active result; – = inactive; ? = inconclusive; · = no result shown; [ ] = remark or other dose. Calls follow the shape of the dose curve; as a rule, active = well fitted curve in the direction sought with a large enough effect; inconclusive = small, poorly fitted or top-dose-only effect, or another doubt; inactive = no such curve, though single readings can be large; an effect the other way counts as inactive or inconclusive.
SMILES,AMA1-RON2 inh,AmpC inh detg,Pf growth 96h,AmpC no deterg,HCV inhibitor,Pf growth 48h
O=C(O)COc1ccccc1/C=N/NC(=O)c1ccc(F)cc1,–,–,–,–,–,–
CCCC(=O)Nc1nc(-c2ccc3c(c2)CCN3S(C)(=O)=O)cs1,–,?,–,–,12.6µM,–
CCOC(=O)c1[nH]c2c(c1-c1ccccc1)C(=O)CC(c1ccc(OCC)cc1)C2 (stereo unspecified),–,–,10µM,–,–[8.37 µM],–
COc1ccc(-c2[nH]c3ccccc3c2SCCNC(=O)c2cc(OC)c(OC)c(OC)c2)cc1,·,–,·,·,·,·
CCCCN1CC(COc2ccccc2)OC1=O (stereo unspecified),–,–,2.9µM,–,–,–
COc1cc(CN(C2CCCCC2C)S(=O)(=O)c2ccc(S(=O)(=O)NC3CC3)cc2)cc(OC)c1OC (stereo unspecified),–,–,–,–,–,8.28µM
COc1ccc(CCC(=O)NCCS(=O)(=O)N2CCN(c3ccccc3OC)CC2)cc1,–,–,–,–,14.1µM,–
O=C(Nc1ccc(Cl)c(C(F)(F)F)c1)c1cc2nc(-c3ccc4c(c3)OCO4)cc(C(F)(F)F)n2n1,·,–,·,·,·,·
O=S(=O)(NCCCN1CCOCC1)c1ccc2c(c1)OCCO2,–,–,10µM,–,–,–
CCOC(=O)c1cnc2c(ccc3ccccc32)c1Nc1cccc(Cl)c1,·,–,·,·,·,·
CC(=O)Nc1ccc(NC2=Nc3ccccc3N3C2=Nc2c(c(C)nn2-c2ccccc2)C3c2ccccc2)cc1 (stereo unspecified),–,–,?,–,–,0.93µM
CCCCC1CCC(C(=O)N(CC(C)C)c2c(N)n(Cc3ccccc3)c(=O)[nH]c2=O)CC1 (stereo unspecified),–,–,10µM,–,–,?
COC(=O)Cc1ccc(NC(=S)N2CCN(c3cc(Cl)ccc3C)CC2)cc1,–,–,?,–,10µM,–
CCCCn1nc(C(=O)Nc2cc(C(F)(F)F)ccc2N2CCOCC2)ccc1=O,–,–,?,–,?,12µM
CN1N=C2c3ccccc3CCC2C1c1ccc(Cl)cc1 (stereo unspecified),–,–,1.47µM,–,–,?
COc1ccccc1N1CCN(c2ncnc3c2cnn3C)CC1,·,–,·,·,·,·
CN(C)c1ccc2c(O)cc(=O)n(C)c2c1,–,–,5.2µM,–,–,–
COc1ccc(S(=O)(=O)Nc2ccc(N3CCOCC3)cc2)cc1[N+](=O)[O-],–,–,–[5.75 µM],–,–,–
CCc1nc(NCc2ccccc2)c(C#N)c2c1CCCC2,–,–,?,–,–,10µM
Cc1sc(NC(=O)c2ccco2)c(C(c2ccc(F)cc2)N2CCN(C)CC2)c1C (stereo unspecified),–,?,?,–,–,?
Cc1cc(OC(C)C(=O)NCC2CCCO2)cc(C)c1Cl (stereo unspecified),–,–,5.2µM,–,–,–
N#C/C(=C\c1c(F)cccc1Cl)C(=O)NC1CC1,–,–,13.1µM,–,–,–
COc1ccc(C(=O)Nc2nnc(S(=O)(=O)N(C)c3ccc(C)cc3)s2)cc1,·,–,·,·,·,·
COc1ccc(NC(=O)COC(=O)c2c3c(nc4ccccc24)CCCC3)cc1,–,?,?,–,?,?
CN(c1ccccc1)S(=O)(=O)c1ccc(C(=O)NCc2ccccc2CN2CCCC2)cc1,–,?,?,–,10µM,?
SMILES,AMA1-RON2 inh,AmpC inh detg,Pf growth 96h,AmpC no deterg,HCV inhibitor,Pf growth 48h
CNC(=O)c1c(NC(=O)C2=COCCO2)sc2c1CCCC2,–,–,13.1µM,–,?,–
Cn1c(=S)c2[nH]c(SCCN3CCCC3)nc2n(C)c1=O,–,–,?,–,–,12µM
Cc1nc(-c2ccc(F)cc2)c(CC(=O)NCC(=O)Nc2ccc(F)c(F)c2)s1,–,–,?,–,?,?
CC1=C(C(=O)NCc2cccc(Br)c2)C2(CCCCC2)OC1=O,·,–,·,·,·,·
Cc1cc(N2CCN(c3ccccn3)CC2)n2cc(-c3ccccc3)nc2n1,?,–,6.6µM,–,–,13µM
COCCCn1c(=N)c(C(=O)NCc2cccnc2)cc2c(=O)n3cccc(C)c3nc21,·,–,·,·,·,·
CCCCN(C)CCNC(=O)c1ccc2c(c1)NC(=O)CN2,·,–,·,·,·,·
CCC(CC)C(=O)Nc1ccc(OCc2cc(=O)n3c4c(sc3n2)CCCC4)cc1,·,–,·,·,·,·
COc1ccc(S(=O)(=O)N2CCC(C(=O)Nc3ccc(Oc4ccccc4)cc3)CC2)cc1OC,·,–,·,·,·,·
COc1ccc(C(C(=O)NCc2ccccc2)N(C(=O)Cn2nnc3ccccc32)c2ccc(F)cc2)cc1 (stereo unspecified),·,–,·,·,·,·
C=CCOc1ccc(CNC(C)(C)CO)cc1OC,–,–,–,–,–,–
Cc1c(NC(=O)Nc2cccc(C(F)(F)F)c2)sc2nc3n(c(=O)c12)CCC(C)CC3 (stereo unspecified),·,–,·,·,·,·
Cc1ccc2c(=O)cc(CSc3ncn[nH]3)[nH]c2c1C,·,–,·,·,·,·
O=Cc1c(-c2ccc(F)cc2)nc2ccccn12,–,–,–,–,–,–
